Bioassay records: PubChem BioAssay, several laboratories
GIRK2 activator = GIRK2 channel activators by thallium flux. P48051. AID 1259324. activation (% efficacy), % for hits at 37.5 µM. 34,000 tested, under 10 active. HEK293 GIRK2/NPY4 cells, thallium flux fluorescence;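 active = primary screen hit, no activity in plain HEK293 cells, and in GIRK2-only cells above 5% efficacy rising with concentration; inactive = the rest, including fluorescent compounds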;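 note: efficacy is normalized control-subtracted fluorescence 15 s after thallium addition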
Target sequence (P48051 whole entry, looked up): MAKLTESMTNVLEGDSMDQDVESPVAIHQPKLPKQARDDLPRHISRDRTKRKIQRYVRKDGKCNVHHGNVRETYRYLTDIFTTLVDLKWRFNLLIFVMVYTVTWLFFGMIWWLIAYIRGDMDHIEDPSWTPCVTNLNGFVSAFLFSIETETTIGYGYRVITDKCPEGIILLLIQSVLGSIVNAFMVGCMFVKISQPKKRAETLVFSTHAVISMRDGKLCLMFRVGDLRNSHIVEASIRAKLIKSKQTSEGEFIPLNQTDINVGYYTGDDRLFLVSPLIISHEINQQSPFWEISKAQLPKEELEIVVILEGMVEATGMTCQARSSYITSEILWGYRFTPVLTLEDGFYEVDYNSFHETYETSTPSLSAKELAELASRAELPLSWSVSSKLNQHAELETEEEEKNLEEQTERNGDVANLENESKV
AMPAR-TARP mod = modulators of AMPA receptor GluA2-stargazin complexes. O88602+P19491. HEK293 GluA2+stargazin, membrane potential dye (FDSS), glutamate EC50; hits were called plate by plate, in both directions. calls only at 30 µM. actives 3.5% (n = 40,000). AID 1259245;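 active = any of four per-well response measures lying three or more SD from its plate-wide compound average, in either direction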
The depositor's hits bear a star; i = inactive; . = no result shown; + = active, no number. The entries come from a sample that favours hits as a whole.

SMILES	GIRK2 activator	AMPAR-TARP mod
COc1ccc(OC)c(-c2ccc(SCC(=O)N3CCCCCC3)nn2)c1	i	i
Cc1ccc(C(CNC(=O)Cc2cccc3ccccc23)N(C)C)cc1 (stereo not drawn)	i	+
Cc1ccc(CN2C(=O)NC3(CCN(C(=O)Nc4ccc(Cl)cc4)CC3)C2=O)cc1	i	.
O=S(=O)(NCC1COC2(CCCCC2)O1)c1cc(F)ccc1F (stereo not drawn)	i	+
CCOC(=O)Cn1c(=O)c2c(nc3n(-c4cccc(C)c4C)c(C)cn23)n(C)c1=O	.	i
CCc1cccc2sc(N3CCN(C(=O)CS(=O)(=O)Cc4ccccc4)CC3)nc12	i	i
O=S(=O)(NCC(O)c1ccsc1)c1ccc(F)c(Cl)c1 (stereo not drawn)	i	i
COc1ccccc1OCC(=O)Nc1ccc2c(c1)N(C(=O)C(C)(C)C)CC2	i	+
Cn1c(=O)c2c(nc(NCc3ccccc3)n2CC(=O)N=Nc2c(O)[nH]c3ccccc23)n(C)c1=O	.	+
CN1C(=O)Cc2cc(NC(=O)Nc3ccc(Cl)c(Cl)c3)ccc21	i	i
O=C(NCCn1ncc2c(N3CCCC3)ncnc21)c1ccc(=O)oc1	.	+
CN1CCN(NC(=O)C(=O)Nc2ccc(F)c(Cl)c2)CC1	i	i
COc1ccc(S(=O)(=O)CC(=O)Nc2ccc3c(c2)C(=O)NC3=O)cc1	i	i
COc1ccc(OC)c(-c2ccc(SCC(=O)NC3CCCC3)nn2)c1	i	i
Cc1cc(C(=O)N2CCN(CC(=O)c3cccs3)CC2)no1	i	i
NC(=O)c1cccc(NC(=O)c2ccoc2)c1	i	i
Cc1nnsc1C(=O)N1CCC(c2nnc(-c3ccc(F)cc3)o2)CC1	i	i
C=CCn1c(=O)c2c(nc3n(-c4ccc(OC)cc4OC)c(C)c(C)n23)n(C)c1=O	.	i
CN1CCN(c2nc(N3CCOCC3)c3ccccc3n2)CC1	.	+
CCOC(=O)C(C)Sc1nnc(N2CCN(c3ccc(F)cc3)CC2)s1 (stereo not drawn)	i	i
CN(C)C(CNC(=O)C(=O)NCc1cccs1)c1ccco1 (stereo not drawn)	i	i
COC(=O)c1sccc1S(=O)(=O)N(CC(=O)Nc1ccc(OC)cc1)c1ccccc1	i	i
Cc1cc(Nc2ccc(Cl)cc2)nc(-n2cc([N+](=O)[O-])cn2)n1	i	+
CC(C(=O)Nc1nc2ccc(S(C)(=O)=O)cc2s1)N1C(=O)c2ccccc2S1(=O)=O (stereo not drawn)	.	i
Cc1nnc2ccc(N3CCN(C(=O)NCc4ccccc4)CC3)nn12	i	i
SMILES	GIRK2 activator	AMPAR-TARP mod
N#Cc1ccccc1NC(=O)CSc1nccnc1N1CCSCC1	i	i
Cn1c(=O)c2c(nc(N3CCOCC3)n2CCCc2ccccc2)n(C)c1=O	.	i
NS(=O)(=O)c1ccc(NC(=O)CN2C(=O)c3ccccc3S2(=O)=O)cc1	i	+
CCCc1nnsc1C(=O)Nc1ccc2c(c1)CN(C(=O)c1ccco1)CC2	i	i
COc1ccc(-c2ccc(SCC(=O)Nc3ccccc3Cl)nn2)cc1OC	.	+
Cn1nc(C2CCCN(C(=O)c3cc(-c4cccs4)[nH]n3)C2)n(-c2ccccc2)c1=O (stereo not drawn)	i	i
O=C(Nc1ccccc1NC(=O)c1ccc(Br)o1)c1ccsc1	i	.
COc1cccc(NC(=O)C(C)Sc2nnnn2-c2ccc(C)cc2)c1 (stereo not drawn)	.	i
Cc1ccc(Cl)cc1S(=O)(=O)NCC(c1cccn1C)N(C)C (stereo not drawn)	i	i
COc1ccc(Cl)cc1C(=O)N1CCC(c2nnc(C(C)C)o2)CC1	.	i
COc1ccc(-n2nnc(C(=O)OCc3nc(-c4cccc(Cl)c4)oc3C)c2C)cc1	.	i
O=C(C1CC1)N1CCc2ccc(NS(=O)(=O)c3ccc(Cl)s3)cc21	i	+
Cc1ccc(N2C(=O)CC(Sc3ncccc3C(=O)O)C2=O)cc1Cl (stereo not drawn)	i	.
CCOc1ccc(S(=O)(=O)Nc2cc(Cl)ccc2O)cc1C	i	i
O=C(COc1ccc(C(=O)c2ccccc2)cc1)NCCn1nc(-c2cccs2)ccc1=O	i	i
COc1cc(/C=C/c2ccc3cccc(O)c3n2)ccc1O	.	+
O=C(NCCOc1ccc2nnc(-c3ccccc3)n2n1)Nc1cccs1	i	+
O=C(CCCS(=O)(=O)c1ccccc1)Nc1nc2ccc([N+](=O)[O-])cc2s1	i	+
COc1cccc(C(CNC(=O)c2ccc(Br)cc2)N2CCOCC2)c1 (stereo not drawn)	i	i
Cc1cc(C)c2c(=O)[nH]c(SCC(N)=O)nc2n1	.	+
Cc1ccc(CSc2nc(CC(=O)NCCC3=CCCCC3)cs2)cc1	i	+
O=C(c1ccc(C(F)(F)F)cc1)N1CCC2(CC1)NC(=O)N(CCc1ccccc1)C2=O	i	i
Cc1c(C(=O)O)sc2nc3n(c(=O)c12)CCC3	.	i
COc1ccc2nc(N(CCN3CCOCC3)C(=O)c3ccc(Cl)s3)sc2c1	.	+
O=S(=O)(c1ccccc1)c1nc(-c2ccccc2Cl)oc1N1CCCC1	i	+
SMILES	GIRK2 activator	AMPAR-TARP mod
O=C(Nc1cccnc1)C1CCN(c2ccc(-c3ccc(Cl)cc3)nn2)CC1	i	+
CC1(C)C(=O)NCCN1C(=O)c1cccc(C(F)(F)F)c1	i	i
O=C(Nc1ccc(O)cc1)C(=O)Nc1ccc(F)c([N+](=O)[O-])c1	i	+
OCCN(CCO)CC(O)COC12CC3CC(CC(C3)C1)C2 (stereo not drawn)	i	.
COc1cc(C)ccc1OCC(=O)N1CCN(c2ccc3nncn3n2)CC1	i	i
CN(C)C(=O)C(=O)c1cn(CC(=O)N2CCOCC2)c2ccccc12	.	i
CCn1nccc1C(=O)Nc1sc2c(c1C(N)=O)CCN(C(C)=O)C2	i	i
O=C(Nc1ccc(-c2cn3ccsc3n2)cc1)NC1CCCCC1	i	+
O=C(Nc1ccc(S(=O)(=O)NC2CCCCC2)cc1)C1CCCO1 (stereo not drawn)	i	+
COc1ccc(S(=O)(=O)NCC2CCN(C3CCCC3)CC2)cc1	i	i
CCc1nnc(NS(=O)(=O)c2ccc(NC(=O)c3ccc([N+](=O)[O-])o3)cc2)s1	.	i
COC(=O)NCC1(c2ccc(OC)cc2)CCCC1	i	i
COc1cccc2sc(N(CCN(C)C)C(=O)c3cc(C)n(C)n3)nc12	i	+
O=C(NCc1c(F)cccc1F)c1csc(NS(=O)(=O)c2ccccc2)n1	i	i
CSc1ccccc1C(=O)N(CCc1ccccc1)Cc1ccccn1	i	i
Cc1cc(=O)[nH]c(-n2nc(C)c(CCC(=O)Nc3ccc(C)c(F)c3)c2C)n1	i	i
Cc1cc2c(=O)n(Cc3ccco3)c(SCC(=O)NCC3CCCO3)nc2s1 (stereo not drawn)	.	i
Cc1ccc(C)c(Cn2c(C3CC(=O)N(C)C3)nc3ccccc32)c1 (stereo not drawn)	.	i
O=C(NCC(O)(c1ccccc1)C(F)(F)F)c1ccc(-c2ccccc2)cc1 (stereo not drawn)	i	i
O=C(Nc1ccc2c(c1)N(C(=O)C1CCCO1)CC2)c1ccc(C(F)(F)F)cc1 (stereo not drawn)	i	+
COc1ccc(N(Cc2cccc(C)c2)S(=O)(=O)c2ccc3nncn3c2)cc1	i	+
Cc1ccc(NC(=O)C(=O)N2CCN(c3cccc(Cl)c3)CC2)c([N+](=O)[O-])c1	.	i
CN(C)S(=O)(=O)NCCn1nc(-c2ccccc2)n(C)c1=O	i	i
